# Laboratory results taken from PubChem BioAssay (NCI).
# This is part of a sample that, as a whole, favours compounds with a hit. Of some 83,000 tested, about 20% had one in any assay.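 Compound tested at a single concentration for 48 hours in 96-well plates; a percent growth value below 10 was scored as active.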 The source made the active and inactive calls.
# Tested on: HCC-2998 colon
# Experiment: NCI-60 one-dose screen, 48 h (100 = growth as untreated, 0 = no growth, -100 = all killed)
# Conditions: 10 µM unless noted
# Method: Growth inhibition of the HCC-2998 human tumor cell line is measured as a screen for anti-cancer activity. Cells are grown in 96 well plates and exposed to the test compound for 48 hours. Compounds are tested at a single concentration, which is 10^-5 M for most compounds. The reported endpoint is percent growth (GI% or GIPRCNT), where numbers from 0 - 100% represent growth inhibition, and numbers from -100% - 0 represent cell death. For example, a value of 40 represents 60% growth inhibition. A value of 0 means no net growth occurred over the course of the experiment. A value of -40 indicates 40% of cells at the beginning of the experiment died by the end of the experiment. A value of -100 means all cells are dead at the end of the experiment.
# NCI-60 Human Tumor Cell Lines Screen was performed using the standard one-dose NCI protocol, which is described in more detail at https://dtp.cancer.gov/discovery_development/nci-60/default.htm.
# Compounds with GIPRCNT values below 10 were considered active. Activity score was based on GIPRCNT using the following formula: […]
# Score is 0 for GIPRCNT values of 100 or above, 50 for GIPRCNT values of 0, and 100 for GIPRCNT values of -100.
row,SMILES,growth
1,c1ccc2c(-c3nccs3)c[nH]c2c1,107% (inactive)
2,CCN(CC)c1ccc(/C=N/NC(=O)CSc2nc3ccccc3c(=O)n2Cc2ccc(S(N)(=O)=O)cc2)c(O)c1,20.3% (inactive)
3,Cc1cccc(C)c1N=c1oc2ccc(Cl)cc2nc1-c1ccccc1O,93.8% (inactive)
4,COc1cc(-c2n/c(=C\c3c(O)[nH]c4ccc(Cl)cc34)cc3c2=Nc2ccccc2-3)ccc1F,71.6% (inactive)
5,N#Cc1c(-c2cccc([N+](=O)[O-])c2)nc(SCC(=O)c2ccc(Cl)cc2)[nH]c1=O,106% (inactive)
6,C=C1C(=O)O[C@H]2[C@H]1CC/C(CNC(=O)/C=C/c1cccc(OC)c1)=C\CC[C@@]1(C)O[C@@H]21,36.5% (inactive)
7,CCNC(=O)Oc1ccc(/C(=C(\C)c2ccccc2)c2ccc(OCCCN(C)C)cc2)cc1,67.9% (inactive)
8,COC(=O)C(OC(C)=O)C(OC(C)=O)c1ccc(OC)c(OC)c1 (stereo not given),108% (inactive)
9,CC(=O)[C@@H]1CC[C@]2(CO)CC[C@]3(C)[C@H](CC[C@@H]4[C@@]5(C)CCCNC(C)(C)[C@@H]5CC[C@]43C)[C@@H]12,101% (inactive)
10,N#Cc1c(NC(=O)NCc2ccccc2)sc2c1CCCCC2,24.5% (inactive)
11,Nc1ccccc1NC(=O)c1ccc(-n2nc(-c3ccccc3)c3ccccc32)cc1,104% (inactive)
12,Cc1nc(N)nc(N[C@@H](C)c2nc3cccc(NCc4ccc(C(=O)NO)cc4)c3c(=O)n2-c2ccccc2)n1,98% (inactive)
13,OC(c1ccc(F)c(C(F)(F)F)c1)c1cnccc1NC1CCCCC1 (stereo not given),-51% (active)
14,COc1cc2nc(-c3ccc(Cl)cc3)cc(OCCCN3CCCC3)c2cc1OC,72.4% (inactive)
15,C=C(C)[C@@H]1CC[C@]2(C(=O)N3CCN(C)CC3)CC[C@]3(C)[C@H](CC[C@@H]4[C@@]5(C)CC[C@H](O)C(C)(C)[C@@H]5CC[C@]43C)[C@@H]12,-85.3% (active)
16,O=S(=O)(NCCNc1nccc(-c2c(-c3cccc(F)c3)nc3sccn23)n1)c1ccc(Cl)cc1,83.4% (inactive)
17,N#Cc1cccc(-c2ccc3c(c2)NC(=O)/C3=C\c2ccc[nH]2)c1,36% (inactive)
18,O=C(Nc1ccccc1C(=O)N/N=C(\c1ccccc1)c1ccccn1)c1ccc(F)cc1,32.5% (inactive)
19,N/C(=N\C(N)=N\c1nc2ccccc2s1)c1cnccn1,18.5% (inactive)
20,O=C1/C=C/[C@@H](O)[C@@H]2C[C@@H](O)C[C@H]2/C=C/CCC[C@H](CCc2ccc3ncccc3c2)O1,12.9% (inactive)

row,SMILES,growth
1,O=C(NO)c1ccc(-n2nc(-c3ccccc3)c3ccccc32)cc1,44.1% (inactive)
2,COc1cc2c(cc1OC)C(=O)/C(=C/c1cc(C)c(O)c(C)c1)S2,60.4% (inactive)
3,C[C@H]1[C@H]2[C@H]3CC[C@@H]4[C@@]5(C)CC[C@H](O)C(C)(C)[C@@H]5CC[C@@]4(C)[C@]3(C)CC[C@]23CO[C@]1(C)[C@@H](C(=O)/C=C\c1ccco1)C3,104% (inactive)
4,COc1ccc(/C=C/c2nc(Nc3ccc(S(=O)(=O)Nc4nc(C)cc(C)n4)cc3)c3ccccc3n2)cc1,74.9% (inactive)
5,COc1ccc(OC)c(CCn2cncc2-c2c[nH]c3ccccc23)c1,91.8% (inactive)
6,COc1cc2c(c(OC)c1OC)-c1ccc(NNC(=S)N(Cc3cccc(C[N+](Cc4cccc(CNC56CC7CC(CC(C7)C5)C6)c4)(Cc4cccc(CNC56CC7CC(CC(C7)C5)C6)c4)Cc4cccc(CN(C(=S)NNc5ccc6c(cc5=O)[C@@H](NC(C)=O)CCc5cc(OC)c(OC)c(OC)c5-6)C56CC7CC(CC(C7)C5)C6)c4)c3)C34CC5CC(CC(C5)C3)C4)c(=O)cc1[C@@H](NC(C)=O)CC2 (stereo not given in full),-58.4% (active)
7,O=C(Nc1ccc(F)cc1)Nc1ccc(NC(=O)c2cc(Cl)nc3ccccc23)cc1,51% (inactive)
8,CCCCCN1C=C/C(=C\C(=O)N2CCCc3ccccc32)c2ccccc21,102% (inactive)
9,COc1cc(NC(C)CCCNC(=O)CCC(=O)NCCCNCCCCCCCCNCCCNC(=O)CCC(=O)NCCCC(C)Nc2cc(OC)cc3cccnc23)c2ncccc2c1 (stereo not given),69.5% (inactive)
10,CCNC(=O)Oc1ccc(/C(=C(\C)c2ccccc2)c2ccc(OCCN(CC)CC)cc2)cc1,91.5% (inactive)
11,Cc1c(C(=O)NCCC(=O)NO)sc2ncnc(Nc3ccc(F)c(Cl)c3)c12,105% (inactive)
12,COc1ccc(NC(=O)c2cc(NCc3cc(O)ccc3O)ccc2O)cc1,107% (inactive)
13,CCc1c(Cl)nc(N)nc1Nc1ccc(C)c(C)c1,101% (inactive)
14,O=C(/C=C(/C=C/c1coc2ccccc12)OB(F)F)/C=C/c1coc2ccccc12,98.8% (inactive)
15,CC(C)(C)CC(C)(C)n1nnnc1C(NC12CC3CC(CC(C3)C1)C2)c1ccccc1 (stereo not given),104% (inactive)
16,CCCCCOc1ccc(/C=N/Nc2cc(C)nc3ccc(Cl)cc23)cc1,-67.7% (active)
17,Cc1cnc(C(=O)Nc2nc3ccc(S(=O)(=O)Nc4ccc(C(C)(C)C)cc4)cc3[nH]2)cn1,33.3% (inactive)
18,COc1cc2cc(Oc3cccc(NC(=O)Nc4cc(C(F)(F)F)cc(C(F)(F)F)c4)c3)c(C)nc2cc1OC,21.3% (inactive)
19,CCc1ccc(-c2cn3ccnc3c(-c3ccc4ncn(Cc5ccccc5)c4c3)n2)cc1,74.8% (inactive)
20,COc1cc(/C=N/NC(=O)c2cnn3c2NC(c2ccccc2)C3)ccc1Oc1ccccc1 (stereo not given),57.3% (inactive)
